In the library only some 2.6% were active in any assay of this set; here they are far more common.
Shn3 3UTR inh – Schnurri-3 reporter inhibition in Clone20 osteoblasts; inhibition, % at 12.5 µM; hit rate 0.52% among 360,000; Clone20 osteoblast Shn3 3'UTR firefly luciferase, 24 h;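 active = mean inhibition of at least 75% with every replicate also reaching 75%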;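 also: 0% = median of neutral control wells and 100% = pilot-screen positive control compound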
CF NFkB inh – blocks PAF-induced NF-kB reporter in cystic fibrosis cells | KKLEB NF-kB-GFP reporter, GFP fluorescence overnight | inhibition, % at 5 µM | hit rate 0.86% among 360,000;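 active = at least 50% inhibition at 5 µM, scaled per plate between neutral and stimulator controls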;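 also: PAF is a Pseudomonas aeruginosa culture filtrate used as stimulus; plate controls were PAF-stimulated DMSO wells for no effect and unstimulated DMSO wells for full effect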
KKLEB tox – CF airway cell cytotoxicity counter-screen; KKLEB CF airway cells viability, ATPlite luminescence, overnight; hits give low values; cells stimulated with P. aeruginosa culture filtrate; activity change (cytotoxicity), % at 5 µM; hit rate 0.36% among 360,000; AID 602141;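 active = corrected activity change at or below -50% at 5 µM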
HIF-2a inh – inhibitors of HIF-2a; 786-0 RCC cells HIF-2a reporter, luciferase luminescence, overnight; inhibition, % at 18.8 µM; hit rate 0.72% among 360,000; AID 624352;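 active = inhibition of the luminescence signal of 40% or more relative to plate controls, in a single-dose primary screen at 18.75 µM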
Peg3 promoter – reduces Peg3 promoter-driven luciferase expression in HeLa; inhibition, % at 20 µM; hit rate 1.7% among 360,000; HeLa PEG-Prom luciferase reporter, luminescence, overnight;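 active = inhibition of at least 50% at 20 µM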
Mdm2 MdmX conf – confirmation of inhibitors of human Mdm2/MdmX interaction, set 2 | shares compounds with HIF-2a inh | SaOS-2 split-luciferase Mdm2/MdmX complementation, luminescence | inhibition, % at 8 µM | hit rate 99% among 740;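 active = mean inhibition of the luminescence signal across two replicates at or above 26 percent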
Target sequence (O15151 whole entry, looked up): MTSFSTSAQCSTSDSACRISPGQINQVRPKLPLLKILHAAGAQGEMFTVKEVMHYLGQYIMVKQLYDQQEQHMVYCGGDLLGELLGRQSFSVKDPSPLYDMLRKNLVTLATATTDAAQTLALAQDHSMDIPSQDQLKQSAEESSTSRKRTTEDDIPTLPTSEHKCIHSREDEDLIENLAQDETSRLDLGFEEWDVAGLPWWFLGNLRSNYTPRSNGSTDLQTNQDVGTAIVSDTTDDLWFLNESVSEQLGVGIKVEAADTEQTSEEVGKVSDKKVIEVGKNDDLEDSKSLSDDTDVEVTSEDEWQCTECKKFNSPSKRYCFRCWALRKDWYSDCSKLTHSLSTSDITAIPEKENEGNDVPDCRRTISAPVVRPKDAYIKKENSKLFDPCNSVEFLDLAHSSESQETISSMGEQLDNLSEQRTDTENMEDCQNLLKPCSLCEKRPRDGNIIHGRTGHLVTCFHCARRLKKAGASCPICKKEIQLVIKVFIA
Target sequence (Q00987 whole entry, looked up): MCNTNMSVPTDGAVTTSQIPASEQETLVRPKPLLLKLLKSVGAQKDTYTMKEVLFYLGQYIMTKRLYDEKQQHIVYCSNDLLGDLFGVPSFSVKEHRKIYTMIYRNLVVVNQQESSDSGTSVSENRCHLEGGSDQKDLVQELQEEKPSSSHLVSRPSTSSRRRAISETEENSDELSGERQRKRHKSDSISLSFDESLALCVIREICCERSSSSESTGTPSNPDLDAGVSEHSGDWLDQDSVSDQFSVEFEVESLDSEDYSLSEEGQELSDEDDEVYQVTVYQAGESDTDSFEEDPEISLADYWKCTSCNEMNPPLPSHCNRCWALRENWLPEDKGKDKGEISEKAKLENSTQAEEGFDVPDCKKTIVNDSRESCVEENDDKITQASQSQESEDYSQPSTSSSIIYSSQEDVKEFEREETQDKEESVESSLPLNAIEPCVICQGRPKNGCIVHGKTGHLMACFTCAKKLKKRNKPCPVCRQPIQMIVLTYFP
HIF-2a conf – HIF-2a inhibition, single concentration confirmation; 786-0 RCC cells, HIF-2a luciferase reporter luminescence, overnight; hit rate 56% among 1,800; shares compounds with HIF-2a inh; inhibition, % at 18.8 µM;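 active = mean inhibition across four replicates of at least 40 percent at the single tested concentration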
HIF-1a counter – HIF-1a inhibition counter-screen for HIF-2a hits | shares compounds with HIF-2a inh | MiaPaCa-2 HIF-1a luciferase reporter, desferoxamine, overnight | inhibition, % at 18.8 µM | hit rate 72% among 1,800 | AID 651589;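 active = mean inhibition of the reporter signal across four replicates at the single tested dose of 50% or more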
* hit, by the source's call; ? = inconclusive; / = no result given.

SMILES | Shn3 3UTR inh | CF NFkB inh | KKLEB tox | HIF-2a inh | Peg3 promoter | HIF-2a conf | HIF-1a counter | others
Cc1ccc(C(=O)O/N=C(\N)c2ccccn2)c(C)c1 | 96* | 30 | -46 | 89* | 106* | / | / | Mdm2 MdmX conf=101*
CCCCCCc1cc2cc(C(=O)NC)c(=N)oc2cc1O | 4 | 17 | 4 | -13 | 16 | / | /
C=C1CCC(O)C2(C)CCC3C(C)C(=O)OC3C12O (stereo unspecified) | -21 | 18 | -11 | 13 | 1 | / | /
CN(c1cccnc1)c1ncnc2[nH]ncc12 | 6 | 18 | 0 | 9 | -9 | / | /
CCSc1nc(N)nc2c1ncn2C1OC(CO)C(O)C1O (stereo unspecified) | 0 | -10 | 6 | 2 | -16 | / | /
CCOC(=O)N1CCN(C(=O)c2ccc3c(c2)NC(=O)/C(=C\c2ccc(OC)c(OC)c2)S3)CC1 | 2 | 34 | -10 | 8 | 29 | / | /
CCOC(=O)CS(=O)(=O)c1nc(-c2ccc(F)cc2)cc(C(F)(F)F)n1 | 97* | 85* | -44 | 93* | 100* | / | / | Mdm2 MdmX conf=99*
COc1ccc(-c2noc(CCC(=O)Nc3cccnc3)n2)cc1 | 3 | 14 | -2 | -44 | -63 | / | /
Cc1nc(/C(=N/O)C(N)=O)cs1 | -6 | -17 | -11 | 45* | 11 | -11 | -5
O=S(=O)(c1ccc(F)c(F)c1F)N1CCN(c2ncnc3sccc23)CC1 | ? | 6 | -4 | 25 | 30 | / | /
CCN(CC)CC(=O)c1ccc(-c2ccccc2)cc1 | 13 | -7 | 12 | 46* | -7 | 7 | 28
COc1cc(-c2c(C(=O)c3ccccc3)[nH]c(N)c2C(N)=O)ccc1F | / | / | / | -3 | / | / | /
CCOC(=O)Cc1csc(NC(=S)NC(=O)c2ccc(C)cc2)n1 | 35 | 13 | -33 | 96* | 47 | 99* | 97*
Cn1nc(C(=O)Nc2nc(-c3ccccn3)cs2)c2ccccc2c1=O | 51 | -4 | -6 | -16 | 11 | / | /
COc1ccc(C(=O)Nc2ccc3c(c2)C(=O)c2ccccc2C3=O)cc1OC | -30 | -4 | -2 | -51 | -62 | / | /
COC(=O)c1ccc(C(=O)OC)c(-n2c(=O)c3ccccc3c3ccccc3c2=O)c1 | 71 | 4 | -18 | 45* | 23 | 52* | -6
Cc1ccc(C(=O)Nc2cccc(C(F)(F)F)c2)cc1NC(=O)c1nccn1C | -6 | 19 | 3 | -9 | 4 | / | /
CN(C)S(=O)(=O)c1cccc(NC(=S)N/N=C/c2cccc(O)c2)c1 | -2 | -5 | -5 | 11 | 9 | / | /
CC1(C(=O)NS(=O)(=O)c2ccc3c(c2)CCO3)CCN1C(=O)c1ccccc1CCc1ccccc1 (stereo unspecified) | 8 | -7 | -9 | 16 | 3 | / | /
O=C(Nc1ccc(Nc2ccncc2)cc1)c1ccc([N+](=O)[O-])cc1 | 48 | 16 | -1 | 48* | 80* | -23 | 27
CC(C)c1c(C(=O)Nc2ccccc2)c(-c2ccccc2)c(-c2ccc(F)cc2)n1CC[C@@H](O)C[C@@H](O)CC(=O)O | 53 | 17 | -14 | 40* | 19 | 27 | -34
Cn1c(COc2cccc3ccccc23)nnc1SCC(=O)OC1CCCCC1 | -3 | 6 | 8 | 67* | 6 | 28 | -4
O=C(COC(=O)c1ccccc1C(=O)c1ccc(Cl)c([N+](=O)[O-])c1)NC1CC1 | 70 | 105* | -66* | 84* | 99* | 30 | 101* | Mdm2 MdmX conf=103*
CCOC(=O)c1ccccc1Nc1cn(C(C)=O)c2ccccc12 | 2 | 12 | -18 | 13 | 12 | / | /
COc1ccc(NC(=O)C2=CN3CCS(=O)(=O)N=C3C=C2)c(OC)c1 | -5 | -6 | 5 | 6 | 8 | / | /
SMILES | Shn3 3UTR inh | CF NFkB inh | KKLEB tox | HIF-2a inh | Peg3 promoter | HIF-2a conf | HIF-1a counter | others
CCN(CC)CCNC(=O)c1ccc(NC(=O)Cc2ccc(OC)c(S(=O)(=O)N3CCOCC3)c2)cc1 | -7 | -9 | 18 | 0 | -16 | / | /
CCN(CCCNC(=O)CNC(=O)c1nn(-c2ccc(OC)cc2)c(=O)c2ccccc12)c1cccc(C)c1 | 9 | 4 | -21 | 9 | 24 | / | /
O=C(COC(=O)c1cnc(Cl)c(Cl)c1)c1ccc(F)cc1 | 1 | 6 | 8 | -3 | 9 | / | /
C=CCN(c1ccccc1Cl)S(=O)(=O)c1cc(C(=O)N2CCCC2)ccc1Cl | 4 | -1 | 7 | 10 | 14 | / | /
Oc1ccc(N=Nc2ccc3c(c2)OCCO3)c(O)c1 | 27 | -30 | -3 | -139 | -104 | / | /
O=C(OCn1ncc(Cl)c(Cl)c1=O)c1ccc(F)cc1 | / | / | / | / | / | / | / | Mdm2 MdmX conf=103*
Cc1cc(NC(=O)CCCS(=O)(=O)c2nc(-c3cccs3)cc(C(F)(F)F)n2)no1 | 95* | 90* | -53* | 94* | 106* | 56* | 104*
COc1cc(/C=C2\CC(C(C)(C)C)C/C(=C\c3cc(OC)c(OC)c(OC)c3)C2=O)cc(OC)c1OC (stereo unspecified) | ? | -10 | -8 | 94* | 104* | / | / | Mdm2 MdmX conf=102*
COc1ccccc1NC(=O)C1=C(C)NC(=O)NC1c1ccccc1[N+](=O)[O-] (stereo unspecified) | -15 | -24 | 2 | -107 | -53 | / | /
N#Cc1ccc(/C=C/C(=O)c2ccccc2)cc1 | 31 | 17 | 1 | 87* | 98* | -63 | 65*
O=[N+]([O-])c1ccc(Sc2ccncn2)c([N+](=O)[O-])c1 | 58 | 90* | -55* | 70* | 97* | 61* | 104*
COc1ccc(CNCCC(c2ccc(OC)cc2)c2ccccc2OC)cc1 (stereo unspecified) | 9 | 1 | 2 | 18 | 19 | / | /
COc1cc(OCc2ccccc2)c(C(=O)/C=C/c2ccc3c(c2)OCO3)c(OC)c1OC | 7 | 12 | -4 | 52* | 39 | 40* | 53*
COC(=O)COc1ccc(S(=O)(=O)N2CCN(c3ccccc3F)CC2)cc1C | -57 | 2 | -9 | 53* | 7 | 5 | -7
CC(C)Cc1nc2oc3c(Cl)ncnc3c2c2c1CCCC2 | 9 | 22 | -2 | 75* | 113* | 45* | 100*
CN(CC(=O)Nc1ccc(F)c(F)c1F)C(=O)c1cc(-c2ccncc2)nc2ccccc12 | 9 | -2 | -4 | 22 | 7 | / | /
CCOC(=O)/C(=C\c1cccnc1)C(=O)c1cc(C(C)=O)c(Nc2ccccc2)s1 | 98* | 95* | 3 | 96* | 119* | / | / | Mdm2 MdmX conf=103*
COc1ccc(-n2ncc(Cl)c(Cl)c2=O)cc1 | 98* | 89* | -78* | 95* | 105* | 96* | 107* | Mdm2 MdmX conf=102*
CC(NC(=O)CN(c1cccc(C(F)(F)F)c1)S(=O)(=O)c1ccc(Cl)c([N+](=O)[O-])c1)c1ccccc1 (stereo unspecified) | 5 | -10 | 13 | 78* | 104* | 10 | 103*

High-throughput results from PubChem BioAssay.
